# Only some compounds are listed: those with a hit (about 7.8% of all), similar ones and a draw of the others.
# HCMV inh: human cytomegalovirus inhibition. AID 1259415. HFF cells, HCMV-luciferase reporter, 72 h; active compounds read low. actives 4.5% (n = 410,000). activity change, negative = inhibition, % at 57.5 µM; in the data active = activity change below about -60%; inconclusive = no clear call, values can overlap the other calls; inactive = above about -39%
#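 Steps: HFFs plated, 16 h 37C; compounds added; HCMV-luciferase added to MOI 1 PFU/cell; 72 h 37C; OneGlo reagent, 5 min room temperature; luminescence read, normalized to controls.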
# Marburg entry inh: blocks Marburg virus binding to or entry into cells; AID 540276; Marburg virus pseudotyped entry inhibition, cell reporter; actives 1.8% (n = 300,000); Potency, µM (series often up to 37.8 µM), without a hit: at the highest dose activity change, negative = inhibition, actives largely listed as inhibitors; calls by dose curve; tested in HEK293 cells; note: potency is the fitted concentration of half-maximal effect
# Vaccinia mCherry: vaccinia inhibition (mCherry reporter); Vaccinia virus mCherry reporter infection, fluorescence; Potency, µM (doses to about 36.5 µM), for the others: top-dose activity change, negative = inhibition, most hits filed as inhibitors; actives 0.63% (n = 310,000); AID 720579; calls by dose curve; tested in A549 cells; note: potency is the fitted concentration of half-maximal effect; nearly all actives have a fitted effect of over 35% in size
# HCV inh: inhibitors of hepatitis C virus infection | Potency, µM (top dose mostly 41.8 µM), without a hit: top-dose activity change, negative = inhibition, hits mostly inhibitors | actives 3.4% (n = 340,000) | AID 651820 | Huh7.5.1 HCVcc-Cre infection, luciferase reporter, 44 h; active = well fitted inhibition curve with a large enough effect; inconclusive = small, poorly fitted or top-dose-only effect, or another doubt; inactive = no such curve, though single readings can be large or run the other way; note: potency is the fitted concentration of half-maximal effect
#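 Seed cells (1,000/well) for 4 h; treat with compound and infect with HCVcc-Cre, moi about 0.5. Incubate 44 h, then detect luciferase activity.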
# Vaccinia Venus: inhibitors of vaccinia virus (Venus reporter). Vaccinia virus Venus reporter expression, fluorescence. Potency, µM (top dose mostly 36.5 µM), inactives show at the highest dose activity change, negative = inhibition, hits mostly inhibitors. actives 0.46% (n = 330,000). AID 720580; calls by dose curve; tested in A549 cells; note: potency is the fitted concentration of half-maximal effect; nearly all actives have a fitted effect of over 30% in size
# Lassa entry inh: Lassa virus entry inhibition; Potency, µM (highest dose often 37.9 µM), for the others: at the highest dose activity change, negative = inhibition, most hits filed as inhibitors; Lassa virus pseudotype entry inhibition, cell reporter; actives 1.2% (n = 300,000); calls by dose curve; tested in HEK293 cells; note: potency is the fitted concentration of half-maximal effect; nearly all actives have a fitted effect of over 50% in size
# The depositor's hits bear a star; i = inactive; ? = inconclusive; nt = no result given; + = active, no number; ! = not confirmed by another sample; [ ] = another dose, or the depositor's remark. % is set by controls: 0 for no effect and ±100 for the full control effect.
SMILES,HCMV inh,Marburg entry inh,Vaccinia mCherry,HCV inh,Vaccinia Venus,Lassa entry inh
COC(=O)c1ccc(NC(=O)Nc2ccc(F)cc2F)cc1,14,?,-10%,11µM*,-8%,16%[46.1 µM]
COCCNC(=O)CSc1nc(-c2ccccc2C)nc2c1c(=O)n(C)c(=O)n2C,1,nt,7%,nt,-2%,-27%[46.1 µM]
Cc1ccc2nc(/C(C#N)=C\c3cc(C)n(-c4cccc([N+](=O)[O-])c4)c3C)[nH]c2c1,-12,?,nt,2.2µM*,nt,?
Cc1ccc(Nc2c(-c3cccnc3)nc3ccc(Cl)cn23)cc1,-4,1%[46.1 µM],i,nt,-14%,-28%[46.1 µM]
CC(C)c1c(C(=O)NCc2cccnc2)cnn1-c1nccc(-c2ccccc2F)n1,nt,nt,-27%,nt,-23%,nt
COc1ccc(-c2csc(=Nc3ccccc3)n2CCO)cc1,-62*,?,-22%,13µM*!,-15%,-9%
Cc1cc(-c2ccccc2)n2ncc(-c3ccccc3)c2n1,-60*,3.7µM*,i,?,-26%,?
CC1(C)CC(=O)C=C(NC2=CC3OC(c4ccccc4)OCC3OC2=O)C1 (stereo not given),-8,14µM*,?,?,?,?
N#Cc1c(-n2ncnc2-c2ccc(F)cc2)sc2c1CCCCC2,?,nt,-22%,nt,-9%,-3%[46.1 µM]
CN(Cc1ccc(F)cc1)C(=O)c1cccc(S(=O)(=O)N2CCN(c3ccc(F)cc3)CC2)c1,-38,?,?,10µM*,-28%,?
O=c1[nH]c(=S)[nH]c(O)c1N=Nc1ccc2c(c1)OCCO2,?,11µM*,-7%,-29%,4%,?
COc1cc(/C=C/c2ccnc3ccccc23)cc(OC)c1OC,nt,nt,-17%,nt,-23%,nt
Cc1ccc(-n2ncc(C(=O)N3CCN(c4ccccc4F)CC3)c2C2CCN(C(=O)OC(C)(C)C)CC2)cc1C,+,nt,-11%,nt,-15%,?
CCN(CC)c1ccc(NC(=O)C2COc3ccc(OC)cc3C2)c(C)c1 (stereo not given),-79*,nt,?,nt,?,?
C[C@@]12C(=O)OC(=O)[C@@]1(C)[C@H]1CC[C@@H]2O1,nt,3.3µM*,nt,nt,nt,nt
COCCNC(=O)CCCn1c(SCC(=O)c2ccc(F)cc2)nc2c(sc3ccccc32)c1=O,45,-1%[46.1 µM],-15%,nt,-7%,23%[46.1 µM]
COc1cccc2c1cc1c(=O)n(CC(=O)NC3CC3)nc(C)n12,-15,2%[46.1 µM],i,nt,-13%,nt
COc1ccc(CCN(C)Cc2ccncc2)cc1OC,0,6%,nt,5%,nt,-4%
CN(C(=O)COC(=O)c1nc(Cl)c(Cl)c(Cl)c1Cl)C1CCS(=O)(=O)C1 (stereo not given),-99*,?,-18%,10µM*,-22%,5.6µM*
CC1(C)c2ssc(=S)c2-c2ccccc2N1C(=O)CSC1=NCCS1,-33,?,nt,?,nt,-20%
Cc1cc(/C=N\NC(=O)c2cccs2)c(C)n1-c1ccc2ncccc2c1,38,?,nt,?,?,10µM*
COc1ccc(CNc2nc3ccccc3n2Cc2ccc(Cl)cc2)cc1OC,-33,11µM*,-28%,?,-23%,?
COC(=O)c1scc(-c2ccc(C)cc2)c1S(=O)(=O)Nc1c(C)cc(C)cc1C,19,nt,-4%,nt,4%,-3%[46.1 µM]
CC12CCC(C)(c3nc4ccccc4nc31)C2(C)C,15,3%[46.1 µM],5%,20%,4%,8%
O=C(CSc1nccn1Cc1ccc2c(c1)OCO2)Nc1ccccc1F,?,nt,i,nt,-11%,10%[46.1 µM]
SMILES,HCMV inh,Marburg entry inh,Vaccinia mCherry,HCV inh,Vaccinia Venus,Lassa entry inh
CC(C)(C)NC(=O)C(c1ccncc1)N(C(=O)Cn1nnc(-c2ccc(F)cc2)n1)c1ccccc1F (stereo not given),-31,-23%[46.1 µM],-14%,7%,-6%,17%
CCN(CC)c1ccc(CNc2nc3ccccc3n2CCN2CCCCC2)cc1,-99*,?,?,11µM*,?,?
CCN1CCCC1CNC(=O)c1cc(N)ccc1OC (stereo not given),15,15%[46.1 µM],-11%,15%,-10%,16%[46.1 µM]
Cn1c(CO)c(-c2ccccc2)c2cc([N+](=O)[O-])ccc21,-37,0%,?,10µM*,?,3%
CCNS(=O)(=O)c1ccc(CCC(=O)O)cc1,-36,3%,i,10µM*,-8%,?
O=C(CCCN1C(=O)/C(=C/c2ccccc2Cl)SC1=S)NNC(=O)c1cccnc1,-36,nt,nt,-9%,nt,nt
O=C(Nc1cc(C(F)(F)F)ccc1F)C1CCCCC1,-106*,?,nt,23%,nt,20%
CC(C)Oc1ccc(CCC(=O)N/N=C/c2ccc3c(c2)OCO3)cc1,-29,-17%[46.1 µM],-10%,-6%,-3%,?
COc1ccc(CCNC(=O)c2ccc(CS(=O)(=O)Cc3cccc(C)c3)o2)cc1OC,+!,?,-13%,22µM*,-4%,?
COc1cc(Nc2nn(-c3ccc(OC(F)(F)F)cc3)nc2C(C)=O)cc(OC)c1,-24,3%[46.1 µM],-9%,nt,-3%,-4%[46.1 µM]
CCOC(=O)c1cccc(NC(=O)c2cc(C)nc3c2c(C)nn3-c2ccc(C)cc2)c1,-2,nt,-11%,nt,-18%,0%[46.1 µM]
CC(C)(C)OC(=O)N1CCC(NC(=O)c2[nH]cnc2C(=O)Nc2ccc(Cl)cc2)CC1,?,-1%,-28%,15%,14µM*,nt
C[C@@H](NC(=O)c1ncn2c1c(=O)[nH]c1ccc(Br)cc12)c1ccccc1,-100*,nt,?,nt,?,nt
C[C@@H]1[C@@H](Sc2ccccc2)CC(=O)O[C@@H]1c1ccc(-c2ccccc2)cc1,?,nt,?,?,2.5µM*,nt
Cc1c(NC(=O)C(C)N2C(=O)C3C4C=CC(C4)C3C2=O)c(=O)n(-c2ccccc2)n1C (stereo not given),-66*,5%,i,6%,-1%,nt
COc1cc(C2c3c(-c4cc(C)ccc4O)n[nH]c3C(=O)N2CCCO)ccc1OCCC(C)C (stereo not given),-27,?,?,nt,?,?
COc1ccccc1NS(=O)(=O)c1cc(NC(=O)c2ccc(NC(C)=O)cc2)ccc1N1CCOCC1,-8,-4%,-14%,?,-15%,?
CN(C)c1ccc(CNc2nc(-c3ccco3)nn2S(=O)(=O)c2ccc3ccccc3c2)cc1,94,23%[46.1 µM],-5%,nt,4%,-2%[46.1 µM]
Cc1ccc(Cl)c(NC(=O)COC(=O)c2ccccc2C(=O)c2ccc(Cl)c([N+](=O)[O-])c2)c1Cl,-102*,4.6µM*,?,?,?,13µM*
COc1cc2c(cc1OC)C(COc1ccc3c(C)cc(=O)oc3c1)N(C(=O)c1cccc(C)c1)CC2 (stereo not given),11,0%[46.1 µM],?,nt,?,-12%[46.1 µM]
Cc1ccc(C)c(CN2CCC(CNC(=O)Nc3ccc(Br)cc3F)CC2)c1,-79*!,4.5µM*,?,?,?,?

# Screening data from PubChem.
